Experimental data: PubChem BioAssay (NCATS)
Values joined by “and” are separate entries in the source; they are usually repeats but may differ in a detail not shown here. Identical values can stand only once. Inconclusive results are not listed. Some structures have more than one record in an assay (separate samples or runs), and their calls can disagree. Active and inactive are the calls of the source. Calls follow the shape of the dose curve; as a rule, active = well fitted curve in the direction sought with a large enough effect; inconclusive = small, poorly fitted or top-dose-only effect, or another doubt; inactive = no such curve, though single readings can be large; an effect the other way counts as inactive or inconclusive.

Assays:
CRL-7250 [1] = assay: Cytotoxic Profiling of Annotated Libraries Using Quantitative High-Throughput Screening (AID 1296008); conditions: Five cell lines viability, CellTiter-Glo ATP luminescence, 48-72 h; max response: active compounds read low; also: nearly all actives have a fitted effect of over 60% in size; also: potency is read from the fitted curve at half-maximal effect; as to max response: % is scaled to controls: 0 for no effect and ±100 for the full control effect
Outline: (§1)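 Compounds were pin-transferred onto cells and incubated 48 or 72 hr at 37 degree Celsius, 95% humidity. CellTiter-Glo was added, plates sat 10 min at room temperature, then ATP-coupled luminescence was imaged as the viability read-out.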

HEK293 = assay: as above; conditions: Five cell lines viability, CellTiter-Glo ATP luminescence, 48-72 h; max response: active compounds read low
Outline: as §1

HaCat [2] = assay: as above; conditions: Five cell lines viability, CellTiter-Glo ATP luminescence, 48-72 h; max response: active compounds read low
Outline: as §1

KB-3-1 = assay: as above; conditions: Five cell lines viability, CellTiter-Glo ATP luminescence, 48-72 h; max response: active compounds read low
Outline: as §1

NIH3T3 [3] = assay: as above; conditions: Five cell lines viability, CellTiter-Glo ATP luminescence, 48-72 h; max response: active compounds read low
Outline: as §1

CRL-7250 [4] = assay: qHTS assay to identify novel small-molecules to repurpose for Merkel cell carcinoma treatment (AID 1296009); conditions: MCC and control cell lines, CellTiter-Glo viability, 72 h; at 44.8 µM (top of the series) unless noted; also: nearly all actives have a fitted effect of over 60% in size
Outline: (§2)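 Cells exposed to NPC (8-point) and MIPE (11-point) compound dilutions for 72 hr at 37 degree celsius; viability read by CellTiter-Glo luminescence, normalized to no-cell and DMSO in-plate controls.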

HEK293T = assay: as above; conditions: MCC and control cell lines, CellTiter-Glo viability, 72 h; at 44.8 µM (top of the series) unless noted
Outline: as §2

MCC-13 = assay: as above; conditions: MCC and control cell lines, CellTiter-Glo viability, 72 h; series mostly up to 46 µM
Outline: as §2

MCC-26 = assay: as above; conditions: MCC and control cell lines, CellTiter-Glo viability, 72 h; series mostly up to 46 µM
Outline: as §2

MKL-1 = assay: as above; conditions: MCC and control cell lines, CellTiter-Glo viability, 72 h; series mostly up to 46 µM
Outline: as §2

MKL-2 = assay: as above; conditions: MCC and control cell lines, CellTiter-Glo viability, 72 h; series mostly up to 46 µM
Outline: as §2

UISO = assay: as above; conditions: MCC and control cell lines, CellTiter-Glo viability, 72 h; series mostly up to 46 µM
Outline: as §2

WaGa = assay: as above; conditions: MCC and control cell lines, CellTiter-Glo viability, 72 h; series mostly up to 46 µM
Outline: as §2

HACAT [5] = assay: as above; conditions: MCC and control cell lines, CellTiter-Glo viability, 72 h; at 44.8 µM (top of the series) unless noted
Outline: as §2

NIH3T3 [6] = assay: as above; conditions: MCC and control cell lines, CellTiter-Glo viability, 72 h; at 44.8 µM (top of the series) unless noted
Outline: as §2

C33A = assay: Primary qHTS to identify gynecologic anti-cancer compounds using libraries of approved drugs and bioactive compounds (AID 1345084); conditions: Gynecologic cancer cell panel viability, ATPlite luminescence, 48 h; series mostly up to 57.5 µM; also: % is scaled to controls: 0 for no effect and ±100 for the full control effect; nearly all actives have a fitted effect of over 55% in size
Outline: (§3)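 Cells, 1,000 per well, plated 16 h, then exposed 48 h at 37 C to compounds. Viability by ATPlite luminescence after 15 min at room temperature.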

CASKI = assay: as above; conditions: Gynecologic cancer cell panel viability, ATPlite luminescence, 48 h; series mostly up to 57.5 µM
Outline: as §3

Es-2 = assay: as above; conditions: Gynecologic cancer cell panel viability, ATPlite luminescence, 48 h; series mostly up to 57.5 µM
Outline: as §3

CAOV3 = assay: as above; conditions: Gynecologic cancer cell panel viability, ATPlite luminescence, 48 h; series mostly up to 57.5 µM
Outline: as §3

W2 = assay: qHTS profiling for inhibitors of Plasmodium falciparum proliferation (AID 504749);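 also: 0% = DMSO vehicle and full inhibition = artemisinin control; nearly all actives have a fitted effect of over 60% in size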; conditions: P. falciparum in erythrocytes, SYBR Green DNA, 72 h; series mostly up to 28.7 µM
Outline: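 P. falciparum-infected erythrocytes (0.3% parasitemia, 2.5% hematocrit final) were exposed to compounds for 72 h at 37 C in 5% CO2, then lysed with SYBR Green buffer overnight at room temperature; parasite DNA fluorescence was normalized to artemisinin and DMSO controls.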

O=S(=O)(F)Cc1ccccc1
inactive: outcome (CRL-7250 [1]) | outcome (HEK293) | max response (HaCat [2]) -8.02% | max response (KB-3-1) 3.23% | max response (NIH3T3 [3]) 3.32% | outcome (CRL-7250 [4]) | outcome (HEK293T) | Potency (MCC-13) | Potency (MCC-26) | Potency (MKL-1) | Potency (MKL-2) | Potency (UISO) | Potency (WaGa)

CCN1C[C@]2(OC(=O)c3ccccc3NC(C)=O)CC[C@H](OC)[C@@]34[C@H]5CC6[C@@H](OC)C[C@](O)(C(C[C@@H]23)[C@@H]14)[C@@]5(O)[C@@H]6OC
inactive: outcome (CRL-7250 [1]) | max response (HEK293) -8.41% | outcome (HaCat [2]) | outcome (KB-3-1) | outcome (NIH3T3 [3]) | outcome (CRL-7250 [4]) | outcome (HACAT [5]) | Potency (MCC-13) | Potency (MCC-26) | Potency (MKL-1) | Potency (MKL-2) | outcome (NIH3T3 [6]) | Potency (UISO) | Potency (WaGa)

C1=C2CCCN[C@H]2[C@@H]2C[C@H]1[C@@H]1CCCCN1C2
inactive: max response (CRL-7250 [1]) -2.39% | max response (HEK293) 0.094% | outcome (HaCat [2]) | max response (KB-3-1) 9.36% | outcome (NIH3T3 [3]) | outcome (HACAT [5]) | Potency (MCC-13) | Potency (MKL-1) | Potency (MKL-2) | outcome (NIH3T3 [6]) | Potency (UISO) | Potency (WaGa)

CC(C)N[C@@H]1CCn2c(=O)[nH]c3cccc(c32)[C@@H]1O
inactive: outcome (CRL-7250 [1]) | max response (HEK293) 2.71% | max response (HaCat [2]) -2.4% | max response (KB-3-1) 6.91% | max response (NIH3T3 [3]) -1.8% | outcome (CRL-7250 [4]) | Potency (MCC-13) | Potency (MCC-26) | Potency (UISO)

NC1=NC(=O)N2CC12 (centres undefined)
active: Potency (CRL-7250 [1]) 11.8 µM | Potency (HEK293) 8.33 µM
inactive: outcome (HaCat [2]) | max response (KB-3-1) 6.64% | outcome (NIH3T3 [3]) | outcome (HACAT [5]) | Potency (MCC-13) | Potency (MCC-26) | Potency (MKL-1) | outcome (NIH3T3 [6])

CC[C@@H](C(N)=O)N1CCCC1=O
inactive: max response (CRL-7250 [1]) 0.0308% | outcome (HEK293) | outcome (HaCat [2]) | max response (KB-3-1) 6.38% | max response (NIH3T3 [3]) 1.04% | outcome (HACAT [5]) | outcome (HEK293T) | Potency (MCC-13) | Potency (MKL-1) | Potency (MKL-2) | Potency (UISO) | Potency (WaGa)

CCC(=O)OC1CCC2C3CCC4=CC(=O)CC[C@@]4(C)C3CC[C@]12C (some centres undefined)
inactive: max response (CRL-7250 [1]) -4.7% | outcome (HEK293) | outcome (HaCat [2]) | outcome (KB-3-1) | max response (NIH3T3 [3]) 4.81% | outcome (HACAT [5]) | outcome (HEK293T) | Potency (MCC-13) | Potency (MCC-26) | Potency (MKL-1) | Potency (MKL-2) | Potency (UISO) | Potency (WaGa)

CC(C)N(CCNC(=O)CN1CCCC1=O)C(C)C
inactive: max response (CRL-7250 [1]) 4.66% and -0.977% | max response (HEK293) 4.1% and 1.15% | max response (HaCat [2]) -6.79% and -2.04% | max response (KB-3-1) -4.8% | outcome (KB-3-1) | max response (NIH3T3 [3]) 2.3% | outcome (NIH3T3 [3]) | Potency (MCC-13) | Potency (MCC-26) | Potency (MKL-1) | Potency (MKL-2) | outcome (NIH3T3 [6]) | Potency (UISO) | Potency (WaGa) | Potency (C33A) | Potency (CASKI) | Potency (Es-2)

CSCC[C@@H](NC(=O)[C@@H](Cc1ccccc1)NC(=O)CNC(=O)CNC(=O)[C@@H](N)Cc1ccc(O)cc1)C(=O)O
inactive: max response (CRL-7250 [1]) 2.24% | max response (HEK293) 3.52% | outcome (HaCat [2]) | max response (KB-3-1) 3.04% | max response (NIH3T3 [3]) 2.68% | outcome (HACAT [5]) | Potency (MCC-13) | Potency (MKL-1) | Potency (MKL-2) | Potency (UISO) | Potency (WaGa)

CCNC(=O)CC1N=C(c2ccc(Cl)cc2)c2cc(OC)ccc2-n2c(C)nnc21 (centres undefined)
active: Potency (CRL-7250 [1]) 1.64 µM
inactive: max response (CRL-7250 [1]) -29.2% and -3.83% | max response (HaCat [2]) -4.28% and 0.244% and -23.7% | max response (KB-3-1) -3.15% | outcome (KB-3-1) | max response (NIH3T3 [3]) 4.41% | outcome (NIH3T3 [3]) | outcome (HEK293T) | Potency (MCC-13) | Potency (MCC-26) | Potency (MKL-1) | outcome (NIH3T3 [6]) | Potency (UISO) | Potency (C33A) | Potency (CAOV3) | Potency (CASKI) | Potency (Es-2)

COc1cccc2c1[C@]13CCN(CC4CC4)[C@H](C2)[C@]1(OC)CCC(=O)C3
inactive: outcome (CRL-7250 [1]) | outcome (HEK293) | outcome (HaCat [2]) | max response (KB-3-1) 7.72% | max response (NIH3T3 [3]) 3.8% | outcome (CRL-7250 [4]) | outcome (HACAT [5]) | outcome (HEK293T) | Potency (MCC-13) | Potency (MCC-26) | Potency (MKL-1) | Potency (MKL-2) | Potency (UISO) | Potency (WaGa)

C[C@H]([C@H](O)CCC(C)(C)O)[C@H]1CC[C@@]2(O)C3=CC(=O)[C@@H]4C[C@@H](O)[C@@H](O)C[C@]4(C)[C@@H]3CC[C@]12C
inactive: max response (CRL-7250 [1]) -2.7% | outcome (HEK293) | outcome (HaCat [2]) | max response (KB-3-1) -1.89% | outcome (NIH3T3 [3]) | outcome (HACAT [5]) | outcome (HEK293T) | Potency (MCC-13) | Potency (MCC-26) | Potency (MKL-1) | Potency (MKL-2) | outcome (NIH3T3 [6]) | Potency (UISO) | Potency (WaGa)

CCOC(=O)c1c(C(C#N)=CN)c2ccc(Cl)c(Cl)c2n1C
inactive: max response (CRL-7250 [1]) 3.66% | max response (HEK293) -12.5% | outcome (HaCat [2]) | max response (KB-3-1) -3.02% | max response (NIH3T3 [3]) 2.89% | outcome (HACAT [5]) | Potency (MCC-13) | Potency (MKL-1) | Potency (MKL-2) | Potency (UISO) | Potency (WaGa)

COC(=O)[C@@H](N)CCCN=C(N)N[N+](=O)[O-]
inactive: Potency (W2) | outcome (CRL-7250 [1]) | max response (HEK293) 0.845% | max response (HaCat [2]) -4.22% | max response (KB-3-1) 9.25% | max response (NIH3T3 [3]) 1.58% | outcome (CRL-7250 [4]) | Potency (MCC-13) | Potency (MKL-1) | Potency (MKL-2) | Potency (UISO) | Potency (WaGa)
